Laboratory results from article PMC7862700, “An all-to-all approach to the identification of sequence-specific readers for epigenetic DNA modifications on cytosine”.

Legend:
Test in all cases: DAPPL (digital affinity profiling via proximity ligation, sequencing); 10 mM Tris-HCl pH 7.5, 50 mM NaCl, 1 mM DTT, 4% glycerol, room temperature, 30 min; GST-TFs on glutathione beads, 16-mer random dsDNA library, 0.1% formaldehyde crosslink after washing; high values mean tight binding
Conditions in all cases: protein: recombinant; tags: N-terminal GST; dsDNA, one strand shown
ELK1 = target: T1, ELK1 (Homo sapiens, UniProt P19419 1-428)
T1 sequence: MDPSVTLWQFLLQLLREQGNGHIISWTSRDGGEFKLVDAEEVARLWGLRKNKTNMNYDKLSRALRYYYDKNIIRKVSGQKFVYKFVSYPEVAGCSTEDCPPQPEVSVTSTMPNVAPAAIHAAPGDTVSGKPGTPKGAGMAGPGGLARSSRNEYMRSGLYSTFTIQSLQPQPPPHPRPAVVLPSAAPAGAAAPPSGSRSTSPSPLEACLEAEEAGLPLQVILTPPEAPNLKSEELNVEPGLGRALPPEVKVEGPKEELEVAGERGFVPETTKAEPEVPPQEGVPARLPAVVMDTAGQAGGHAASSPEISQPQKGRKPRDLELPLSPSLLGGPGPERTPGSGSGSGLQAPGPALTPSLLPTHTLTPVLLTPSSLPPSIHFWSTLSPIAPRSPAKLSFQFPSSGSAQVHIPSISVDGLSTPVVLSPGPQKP
Method in brief: (§1)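 GST fusions of human transcription factors were expressed in yeast and captured with glutathione beads. Once given DNA barcodes and pooled alongside a tag-only sample, they were incubated for 30 min at room temperature with 200 nmole of a random double-stranded 16-mer DNA library in Tris/NaCl/DTT/glycerol buffer, then washed, crosslinked (0.1% formaldehyde), proximity-ligated, PCR-amplified and sequenced on an Illumina NextSeq500. The binding signal of each hexamer is its read frequency for a factor divided by its frequency for the tag-only sample.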

GABPA = target: T2, GABPA (Homo sapiens, UniProt Q06546 1-454)
T2 sequence: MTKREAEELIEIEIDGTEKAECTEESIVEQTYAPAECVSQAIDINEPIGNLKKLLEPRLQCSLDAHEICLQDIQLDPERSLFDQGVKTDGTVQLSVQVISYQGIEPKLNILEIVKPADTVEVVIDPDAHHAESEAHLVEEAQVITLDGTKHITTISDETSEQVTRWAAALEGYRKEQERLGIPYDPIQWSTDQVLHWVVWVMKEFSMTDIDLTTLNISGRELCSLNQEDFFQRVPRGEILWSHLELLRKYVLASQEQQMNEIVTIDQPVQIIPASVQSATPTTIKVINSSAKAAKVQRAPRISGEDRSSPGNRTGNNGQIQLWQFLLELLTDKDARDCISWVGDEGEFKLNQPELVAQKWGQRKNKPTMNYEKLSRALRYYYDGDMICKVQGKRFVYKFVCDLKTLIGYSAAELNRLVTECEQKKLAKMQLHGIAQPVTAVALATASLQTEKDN
Method in brief: as §1

ERG = target: T3, ERG (Homo sapiens, UniProt P11308 1-479)
T3 sequence: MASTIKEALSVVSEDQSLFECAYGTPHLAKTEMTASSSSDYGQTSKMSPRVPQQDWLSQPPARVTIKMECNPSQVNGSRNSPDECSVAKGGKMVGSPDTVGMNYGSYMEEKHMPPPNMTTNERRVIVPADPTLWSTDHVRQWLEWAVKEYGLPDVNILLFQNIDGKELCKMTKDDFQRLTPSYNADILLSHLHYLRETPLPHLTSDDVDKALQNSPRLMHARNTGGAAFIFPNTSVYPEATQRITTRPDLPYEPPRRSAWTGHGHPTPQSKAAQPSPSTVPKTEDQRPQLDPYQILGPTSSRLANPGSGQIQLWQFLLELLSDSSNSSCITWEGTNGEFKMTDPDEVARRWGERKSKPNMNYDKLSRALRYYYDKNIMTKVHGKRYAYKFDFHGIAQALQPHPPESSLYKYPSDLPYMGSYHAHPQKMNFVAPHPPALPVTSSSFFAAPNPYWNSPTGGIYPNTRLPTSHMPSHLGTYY
Method in brief: as §1

ELF1 = ELF1 (Homo sapiens, UniProt P32519 1-619)
Sequence of ELF1 (P32519 whole entry): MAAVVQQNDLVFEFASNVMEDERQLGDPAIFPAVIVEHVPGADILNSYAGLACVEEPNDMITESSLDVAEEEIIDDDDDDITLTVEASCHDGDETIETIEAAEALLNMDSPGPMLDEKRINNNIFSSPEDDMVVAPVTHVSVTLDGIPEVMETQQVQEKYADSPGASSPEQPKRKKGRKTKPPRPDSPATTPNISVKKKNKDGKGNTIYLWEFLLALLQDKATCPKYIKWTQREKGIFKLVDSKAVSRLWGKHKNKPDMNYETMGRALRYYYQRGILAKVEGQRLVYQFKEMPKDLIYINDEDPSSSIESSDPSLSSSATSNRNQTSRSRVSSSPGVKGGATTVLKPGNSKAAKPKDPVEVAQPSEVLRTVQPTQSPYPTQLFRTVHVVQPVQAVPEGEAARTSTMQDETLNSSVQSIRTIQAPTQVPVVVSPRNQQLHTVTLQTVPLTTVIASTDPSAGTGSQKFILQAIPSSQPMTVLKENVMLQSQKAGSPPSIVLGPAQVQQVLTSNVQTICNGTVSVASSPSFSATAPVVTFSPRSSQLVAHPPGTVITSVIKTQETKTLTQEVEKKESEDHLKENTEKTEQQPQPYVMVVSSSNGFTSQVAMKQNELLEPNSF
Method in brief: as §1

EHF = target: T4, EHF (Homo sapiens, UniProt Q9NZC4 1-300)
T4 sequence: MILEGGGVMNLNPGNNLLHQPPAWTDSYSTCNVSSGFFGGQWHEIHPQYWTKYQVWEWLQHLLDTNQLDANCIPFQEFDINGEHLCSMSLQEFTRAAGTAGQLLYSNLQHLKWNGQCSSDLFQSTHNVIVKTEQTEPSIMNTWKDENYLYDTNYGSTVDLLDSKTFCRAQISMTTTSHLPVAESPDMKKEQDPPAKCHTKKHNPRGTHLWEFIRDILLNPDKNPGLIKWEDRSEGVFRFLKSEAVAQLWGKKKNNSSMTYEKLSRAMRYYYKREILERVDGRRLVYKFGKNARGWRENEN
Method in brief: as §1

SPIB = SPIB (Homo sapiens, UniProt Q01892 1-262)
Sequence of SPIB (Q01892 whole entry): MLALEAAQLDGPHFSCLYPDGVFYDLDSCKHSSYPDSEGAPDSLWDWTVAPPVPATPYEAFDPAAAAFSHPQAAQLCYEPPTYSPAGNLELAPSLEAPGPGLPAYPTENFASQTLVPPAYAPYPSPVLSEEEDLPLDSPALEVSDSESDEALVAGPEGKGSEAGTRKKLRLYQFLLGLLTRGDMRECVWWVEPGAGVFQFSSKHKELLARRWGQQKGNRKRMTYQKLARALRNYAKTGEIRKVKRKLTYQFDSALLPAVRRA
Method in brief: as §1

ELK3 = target: T5, ELK3 (Homo sapiens, UniProt P41970 1-407)
T5 sequence: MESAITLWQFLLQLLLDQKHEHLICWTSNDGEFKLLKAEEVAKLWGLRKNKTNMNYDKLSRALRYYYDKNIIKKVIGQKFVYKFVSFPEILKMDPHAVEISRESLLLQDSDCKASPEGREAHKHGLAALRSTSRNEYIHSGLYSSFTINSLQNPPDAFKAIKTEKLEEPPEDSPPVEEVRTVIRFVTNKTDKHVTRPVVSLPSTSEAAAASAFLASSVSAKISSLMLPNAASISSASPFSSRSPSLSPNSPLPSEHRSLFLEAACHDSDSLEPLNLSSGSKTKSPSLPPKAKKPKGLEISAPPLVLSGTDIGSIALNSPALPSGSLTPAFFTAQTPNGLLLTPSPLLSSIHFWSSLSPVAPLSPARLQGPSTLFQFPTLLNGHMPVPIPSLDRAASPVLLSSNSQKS
Method in brief: as §1

FEV = target: T6, FEV (Homo sapiens, UniProt Q99581 1-238)
T6 sequence: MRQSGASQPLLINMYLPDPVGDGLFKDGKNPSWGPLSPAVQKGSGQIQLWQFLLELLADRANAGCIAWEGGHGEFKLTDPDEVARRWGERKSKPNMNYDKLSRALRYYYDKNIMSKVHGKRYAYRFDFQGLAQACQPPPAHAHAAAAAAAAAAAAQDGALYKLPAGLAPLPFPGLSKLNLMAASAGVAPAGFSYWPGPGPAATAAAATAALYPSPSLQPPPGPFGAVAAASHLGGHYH
Method in brief: as §1

ETV5 = ETV5 (Homo sapiens, UniProt P41161 1-510)
Sequence of ETV5 (P41161 whole entry): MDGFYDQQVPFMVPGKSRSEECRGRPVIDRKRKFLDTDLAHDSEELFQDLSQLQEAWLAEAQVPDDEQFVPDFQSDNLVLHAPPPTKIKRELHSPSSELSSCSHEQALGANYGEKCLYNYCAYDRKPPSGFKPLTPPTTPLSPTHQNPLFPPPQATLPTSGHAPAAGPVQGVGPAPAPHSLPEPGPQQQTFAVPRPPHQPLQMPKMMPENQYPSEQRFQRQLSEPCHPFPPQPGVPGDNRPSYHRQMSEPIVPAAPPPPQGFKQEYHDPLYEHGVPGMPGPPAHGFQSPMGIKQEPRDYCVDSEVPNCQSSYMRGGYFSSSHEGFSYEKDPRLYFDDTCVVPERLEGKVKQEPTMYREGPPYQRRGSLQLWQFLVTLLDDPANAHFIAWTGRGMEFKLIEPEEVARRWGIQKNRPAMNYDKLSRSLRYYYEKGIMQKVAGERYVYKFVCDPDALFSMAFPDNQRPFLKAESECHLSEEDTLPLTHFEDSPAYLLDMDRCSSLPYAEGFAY
Method in brief: as §1

ELF4 = ELF4 (Homo sapiens, UniProt Q99607 1-663)
Sequence of ELF4 (Q99607 whole entry): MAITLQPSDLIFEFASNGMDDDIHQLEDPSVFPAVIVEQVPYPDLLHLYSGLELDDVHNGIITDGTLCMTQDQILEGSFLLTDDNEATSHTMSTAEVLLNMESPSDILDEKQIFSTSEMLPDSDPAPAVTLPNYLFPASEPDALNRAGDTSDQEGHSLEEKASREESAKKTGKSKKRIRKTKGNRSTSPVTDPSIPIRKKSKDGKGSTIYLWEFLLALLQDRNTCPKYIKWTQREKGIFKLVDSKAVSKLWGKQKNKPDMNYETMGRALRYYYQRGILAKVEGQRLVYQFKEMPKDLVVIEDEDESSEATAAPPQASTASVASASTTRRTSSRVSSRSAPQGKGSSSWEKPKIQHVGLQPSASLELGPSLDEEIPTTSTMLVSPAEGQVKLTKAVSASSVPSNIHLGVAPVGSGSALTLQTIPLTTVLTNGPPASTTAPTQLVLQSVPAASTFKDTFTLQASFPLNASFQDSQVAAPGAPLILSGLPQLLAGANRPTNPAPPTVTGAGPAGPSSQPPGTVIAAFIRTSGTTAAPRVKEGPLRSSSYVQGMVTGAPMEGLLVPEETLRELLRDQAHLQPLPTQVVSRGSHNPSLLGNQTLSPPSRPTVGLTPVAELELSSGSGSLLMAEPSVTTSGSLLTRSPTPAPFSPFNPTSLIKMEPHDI
Method in brief: as §1

ELF3 = target: T7, ELF3 (Homo sapiens, UniProt P78545 1-371)
T7 sequence: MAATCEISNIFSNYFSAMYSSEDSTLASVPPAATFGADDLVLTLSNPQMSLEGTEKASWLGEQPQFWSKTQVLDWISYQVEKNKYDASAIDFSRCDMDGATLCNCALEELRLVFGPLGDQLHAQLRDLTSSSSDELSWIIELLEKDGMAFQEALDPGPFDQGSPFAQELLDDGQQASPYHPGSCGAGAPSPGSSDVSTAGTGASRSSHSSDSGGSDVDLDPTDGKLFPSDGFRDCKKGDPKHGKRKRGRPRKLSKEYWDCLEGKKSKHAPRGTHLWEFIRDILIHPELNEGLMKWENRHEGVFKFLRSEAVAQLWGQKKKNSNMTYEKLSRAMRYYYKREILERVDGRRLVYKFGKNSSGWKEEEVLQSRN
Method in brief: as §1

ETV1 = ETV1 (Homo sapiens, UniProt P50549 1-477)
Sequence of ETV1 (P50549 whole entry): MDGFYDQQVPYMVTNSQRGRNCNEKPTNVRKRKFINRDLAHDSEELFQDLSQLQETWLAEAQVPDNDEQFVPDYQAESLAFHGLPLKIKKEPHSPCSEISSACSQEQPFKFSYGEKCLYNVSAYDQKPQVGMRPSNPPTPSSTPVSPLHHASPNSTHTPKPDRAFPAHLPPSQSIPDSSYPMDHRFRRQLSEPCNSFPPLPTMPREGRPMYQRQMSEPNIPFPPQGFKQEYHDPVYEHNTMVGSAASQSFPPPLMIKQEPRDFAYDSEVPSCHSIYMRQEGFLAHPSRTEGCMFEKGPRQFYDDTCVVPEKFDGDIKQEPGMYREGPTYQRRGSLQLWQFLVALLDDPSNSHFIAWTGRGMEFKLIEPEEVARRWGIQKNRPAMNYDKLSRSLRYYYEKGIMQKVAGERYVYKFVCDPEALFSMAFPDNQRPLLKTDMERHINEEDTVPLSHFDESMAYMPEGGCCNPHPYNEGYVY
Method in brief: as §1

ERF = target: T8, ERF (Homo sapiens, UniProt P50548 1-548)
T8 sequence: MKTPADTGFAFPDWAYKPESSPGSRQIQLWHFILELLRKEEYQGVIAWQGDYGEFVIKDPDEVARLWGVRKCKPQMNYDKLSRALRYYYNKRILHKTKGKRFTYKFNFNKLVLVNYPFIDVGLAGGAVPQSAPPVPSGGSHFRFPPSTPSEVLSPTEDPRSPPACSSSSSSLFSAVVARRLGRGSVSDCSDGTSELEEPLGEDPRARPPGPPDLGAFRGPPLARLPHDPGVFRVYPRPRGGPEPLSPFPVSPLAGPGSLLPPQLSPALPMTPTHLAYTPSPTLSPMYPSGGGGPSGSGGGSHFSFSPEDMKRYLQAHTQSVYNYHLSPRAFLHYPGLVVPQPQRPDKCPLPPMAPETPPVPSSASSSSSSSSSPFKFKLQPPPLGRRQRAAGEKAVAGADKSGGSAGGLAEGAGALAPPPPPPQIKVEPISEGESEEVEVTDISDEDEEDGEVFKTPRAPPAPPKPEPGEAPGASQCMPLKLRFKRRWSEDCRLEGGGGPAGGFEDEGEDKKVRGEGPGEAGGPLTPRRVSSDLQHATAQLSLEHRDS
Method in brief: as §1

ETV3L = target: T9, ETV3L (Homo sapiens, UniProt Q6ZN32 1-361)
T9 sequence: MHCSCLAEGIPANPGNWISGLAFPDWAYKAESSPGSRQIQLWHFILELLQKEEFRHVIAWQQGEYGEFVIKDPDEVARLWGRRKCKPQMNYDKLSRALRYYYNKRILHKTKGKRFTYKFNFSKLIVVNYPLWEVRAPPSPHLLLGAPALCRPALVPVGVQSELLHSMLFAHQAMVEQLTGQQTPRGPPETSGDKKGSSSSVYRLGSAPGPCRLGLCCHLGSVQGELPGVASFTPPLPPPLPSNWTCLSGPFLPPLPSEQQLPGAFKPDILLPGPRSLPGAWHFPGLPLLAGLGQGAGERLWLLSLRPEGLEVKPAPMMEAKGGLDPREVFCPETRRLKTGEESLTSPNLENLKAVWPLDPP
Method in brief: as §1

ETS2 = target: T10, ETS2 (Homo sapiens, UniProt P15036 1-469)
T10 sequence: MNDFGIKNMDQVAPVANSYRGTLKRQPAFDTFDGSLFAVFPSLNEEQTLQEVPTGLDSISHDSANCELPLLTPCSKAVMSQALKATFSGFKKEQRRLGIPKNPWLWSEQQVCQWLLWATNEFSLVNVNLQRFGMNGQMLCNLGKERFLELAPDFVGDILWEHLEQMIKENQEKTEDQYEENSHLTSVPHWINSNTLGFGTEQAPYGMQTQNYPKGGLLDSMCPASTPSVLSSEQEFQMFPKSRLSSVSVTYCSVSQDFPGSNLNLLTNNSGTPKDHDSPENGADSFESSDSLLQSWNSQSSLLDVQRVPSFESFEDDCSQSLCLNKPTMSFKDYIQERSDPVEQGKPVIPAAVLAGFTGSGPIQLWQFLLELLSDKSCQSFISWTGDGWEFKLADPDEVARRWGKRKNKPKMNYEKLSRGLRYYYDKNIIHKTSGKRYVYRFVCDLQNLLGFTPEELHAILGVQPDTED
Method in brief: as §1

SPDEF = target: T11, SPDEF (Homo sapiens, UniProt O95238 1-335)
T11 sequence: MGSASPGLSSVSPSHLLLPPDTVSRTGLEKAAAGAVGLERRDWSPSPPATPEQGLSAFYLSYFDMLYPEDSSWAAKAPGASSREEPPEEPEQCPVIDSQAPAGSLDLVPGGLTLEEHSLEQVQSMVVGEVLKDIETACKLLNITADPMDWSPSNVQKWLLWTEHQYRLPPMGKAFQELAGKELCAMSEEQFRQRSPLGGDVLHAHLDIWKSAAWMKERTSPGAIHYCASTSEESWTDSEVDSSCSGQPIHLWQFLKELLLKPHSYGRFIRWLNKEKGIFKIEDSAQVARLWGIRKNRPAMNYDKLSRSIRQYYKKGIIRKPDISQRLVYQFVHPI
Method in brief: as §1

ETV7 = target: T12, ETV7 (Homo sapiens, UniProt Q9Y603 1-341)
T12 sequence: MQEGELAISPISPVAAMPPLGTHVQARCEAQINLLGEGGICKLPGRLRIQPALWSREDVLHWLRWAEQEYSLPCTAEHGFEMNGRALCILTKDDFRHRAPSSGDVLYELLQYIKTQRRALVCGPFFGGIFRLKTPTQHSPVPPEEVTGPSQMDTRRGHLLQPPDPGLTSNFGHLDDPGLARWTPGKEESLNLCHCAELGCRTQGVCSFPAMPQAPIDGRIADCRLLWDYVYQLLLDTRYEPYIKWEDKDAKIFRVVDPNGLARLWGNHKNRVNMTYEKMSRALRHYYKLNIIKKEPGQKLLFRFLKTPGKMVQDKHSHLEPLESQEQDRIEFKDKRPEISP
Method in brief: as §1

ETV3 = target: T13, ETV3 (Homo sapiens, UniProt P41162-2 1-143)
T13 sequence: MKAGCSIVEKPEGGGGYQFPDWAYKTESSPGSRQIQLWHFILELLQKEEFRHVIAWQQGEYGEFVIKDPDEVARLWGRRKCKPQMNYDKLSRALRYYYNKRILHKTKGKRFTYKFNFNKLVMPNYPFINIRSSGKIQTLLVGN
Method in brief: as §1

ETV6 = ETV6 (Homo sapiens, UniProt P41212 1-452)
Sequence of ETV6 (P41212 whole entry): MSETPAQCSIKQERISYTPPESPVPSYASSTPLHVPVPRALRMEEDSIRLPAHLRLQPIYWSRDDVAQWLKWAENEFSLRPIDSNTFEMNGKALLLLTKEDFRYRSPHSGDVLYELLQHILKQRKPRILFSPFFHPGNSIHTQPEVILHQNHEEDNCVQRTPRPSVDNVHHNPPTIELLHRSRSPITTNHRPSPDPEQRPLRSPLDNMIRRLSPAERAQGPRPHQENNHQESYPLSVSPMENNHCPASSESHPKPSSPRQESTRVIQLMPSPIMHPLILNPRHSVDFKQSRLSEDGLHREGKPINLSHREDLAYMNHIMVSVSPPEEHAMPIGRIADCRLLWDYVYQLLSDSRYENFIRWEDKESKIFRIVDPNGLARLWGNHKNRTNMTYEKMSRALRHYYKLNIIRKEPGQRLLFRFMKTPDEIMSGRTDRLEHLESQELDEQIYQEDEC
Method in brief: as §1

Sequence: TGCGCC
- binding signal (ELK1): 1.21 fold enrichment (6-mer frequency, TF over GST control)
- binding signal (GABPA): 1.19 fold enrichment (6-mer frequency, TF over GST control)
- binding signal (ERG): 1.2 fold enrichment (6-mer frequency, TF over GST control)
- binding signal (ELF1): 1.14 fold enrichment (6-mer frequency, TF over GST control)
- binding signal (EHF): 1.08 fold enrichment (6-mer frequency, TF over GST control)
- binding signal (SPIB): 1.27 fold enrichment (6-mer frequency, TF over GST control)
- binding signal (ELK3): 1.07 fold enrichment (6-mer frequency, TF over GST control)
- binding signal (FEV): 1.16 fold enrichment (6-mer frequency, TF over GST control)
- binding signal (ETV5): 1.04 fold enrichment (6-mer frequency, TF over GST control)
- binding signal (ELF4): 1.19 fold enrichment (6-mer frequency, TF over GST control)
- binding signal (ELF3): 1.03 fold enrichment (6-mer frequency, TF over GST control)
- binding signal (ETV1): 1.23 fold enrichment (6-mer frequency, TF over GST control)
- binding signal (ERF): 1.12 fold enrichment (6-mer frequency, TF over GST control)
- binding signal (ETV3L): 1.27 fold enrichment (6-mer frequency, TF over GST control)
- binding signal (ETS2): 1.14 fold enrichment (6-mer frequency, TF over GST control)
- binding signal (SPDEF): 1.07 fold enrichment (6-mer frequency, TF over GST control)
- binding signal (ETV7): 1.09 fold enrichment (6-mer frequency, TF over GST control)
- binding signal (ETV3): 1.15 fold enrichment (6-mer frequency, TF over GST control)
- binding signal (ETV6): 1.27 fold enrichment (6-mer frequency, TF over GST control)
